Sampled rows, rich in hits. Any-hit rate of the full collection: about 7%.
S2 tox – cell viability loss in ATXN counter-screen; S2 cells (HEK-293 line with an ATXN2-luciferase reporter) viability, CellTiter-Fluor protease fluorescence, 24 h; 0.49% of 400,000 active; AID 651635; Potency, µM (titrated, usually from 56.7 µM), most hits filed as cytotoxic; also: nearly all actives have a fitted effect of over 40% in size
a7 integrin act – activators of alpha7 integrin expression for muscular dystrophy. 0.064% of 350,000 active. AID 624291. Potency, µM (doses to about 38.3 µM), most hits filed as activators. alpha7betagal myoblasts, beta-gal FDG fluorescence, 48 h; also: nearly all actives have a fitted effect of over 60% in size
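alpha7betagal+/- myoblasts (passage 13, 250/well) treated 48 h at 37C with compounds at 1:260 dilution of DMSO stock. Lysed, then beta-galactosidase activity read as FDG fluorescence (ex 480/em 540) after 30 min, with pre-read for autofluorescence.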
IL-1B inflam inh – inhibitors of inflammasome signaling (IL-1 beta secretion); THP-1 LPS/ATP IL-1B secretion, AlphaLISA, 16 h; hits give low values; activity change, % at 57.5 µM; 4.7% of 360,000 active; in the data active = activity change below about -50%; inconclusive = mostly about -30% to -49%
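Secreted IL-1B measured by AlphaLISA bead assay after 16 h compound exposure of THP-1 cells; compounds (final up to 57.5 uM) added 1 h before LPS (250 ng/mL) and ATP (1.25 mM) stimulation; lower signal means less secretion.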
ATXN2 expr inh – inhibitors of ATXN2 expression; 0.72% of 360,000 active; Potency, µM (series often up to 57 µM), usual class: inhibitors; HEK-293 ATXN2-luciferase reporter, luminescence, 24 h; also: nearly all actives have a fitted effect of over 55% in size
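ATXN2-luciferase reporter cells (luciferase flanked by upstream and downstream ATXN2 gene portions) were treated 24 h at 37 °C with compounds at up to 57 uM. SteadyGlo luminescence gave expression; GF-AFC fluorescence gave viability.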
D3 ag – agonists of human D3 dopamine receptor | P35462 | D3R DiscoveRx beta-arrestin cells, luminescence, 90 min | max activation, % | 0.58% of 410,000 active | AID 652048; in the data active = max activation above about 30%
Target sequence (P35462 whole entry, looked up): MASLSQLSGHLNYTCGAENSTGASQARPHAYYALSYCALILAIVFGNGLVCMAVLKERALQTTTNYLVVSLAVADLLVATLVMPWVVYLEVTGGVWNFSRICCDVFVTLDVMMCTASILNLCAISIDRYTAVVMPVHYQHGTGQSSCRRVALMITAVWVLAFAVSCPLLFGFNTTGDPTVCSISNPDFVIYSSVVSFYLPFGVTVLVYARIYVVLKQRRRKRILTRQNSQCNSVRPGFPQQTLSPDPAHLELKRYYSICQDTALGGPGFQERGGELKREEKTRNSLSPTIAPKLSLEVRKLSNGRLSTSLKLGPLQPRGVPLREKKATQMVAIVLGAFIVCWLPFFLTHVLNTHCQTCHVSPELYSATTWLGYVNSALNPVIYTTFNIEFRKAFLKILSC
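Cells at 1500/well, incubated overnight, then treated with pinned compounds (dopamine as control) for 90 min at 37 degrees C. DiscoveRx reagent added for 30 - 60 minutes at room temperature; luminescence read.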
DRD3 antagonist – blocks the human D3 dopamine receptor. P35462. D3R cells, DiscoveRx beta-arrestin luminescence, antagonist mode; hits give low values. max response, negative = inhibition, %. 2.5% of 360,000 active; in the data active = max response below about -50%; inconclusive = no clear call, values can overlap the other calls
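Cells plated overnight at 1500 cells/well, then exposed to library compounds with dopamine controls for 90 minutes at 37 degrees C. DiscoveRx reagent added for 30–60 minutes at room temperature; luminescence read, quantitative HTS format.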
Large screens that a line does not name were inactive. Unless noted, calls follow the shape of the dose curve; as a rule, active = well fitted curve in the direction sought with a large enough effect; inconclusive = small, poorly fitted or top-dose-only effect, or another doubt; inactive = no such curve, though single readings can be large; an effect the other way counts as inactive or inconclusive.

Cc1cccc(N2CCN(S(=O)(=O)c3cc(Cl)ccc3Cl)CC2)c1C	D3 ag 65 (no result: a7 integrin act, IL-1B inflam inh, DRD3 antagonist)
O=[N+]([O-])c1ccccc1N/N=C/c1c[nH]c2ccccc12	S2 tox inconclusive, DRD3 antagonist -51.6
COc1cc(SC)ccc1C(=O)Nc1nc(C)cc(C)n1	a7 integrin act inconclusive
COc1ccc(NC(=O)C23CC4CC(C2)CC(c2ccccc2)(C4)C3)c(OC)c1	D3 ag 32
CCOC(=O)C1CCN(Cc2ccccc2C(F)(F)F)CC1	none
CCOc1cccc(CNc2ccc(O)cc2)c1OCc1ccc(Cl)cc1Cl	S2 tox inconclusive, IL-1B inflam inh inconclusive, ATXN2 expr inh inconclusive
CC(C)(CC(=O)N1CCN(c2ccc(Cl)cc2)CC1)CC1=NS(=O)(=O)c2ccccc2N1	S2 tox inconclusive, IL-1B inflam inh -51, ATXN2 expr inh inconclusive
CCOc1ccc(/C=C2\SC(=S)N(CCC(=O)N(CCO)c3ccccc3)C2=O)cc1	S2 tox inconclusive, a7 integrin act inconclusive, IL-1B inflam inh -81
CCOC(=O)C1(Cc2ccc(Cl)cc2)CCN(C(C)Cc2ccc(O)c(OC)c2)CC1 (stereo not given)	IL-1B inflam inh -51, DRD3 antagonist inconclusive
CC(=O)Oc1ccc(N2C(=O)c3cccc4c([N+](=O)[O-])ccc(c34)C2=O)cc1	IL-1B inflam inh inconclusive, DRD3 antagonist -99.9 (no result: S2 tox)
COc1ccc(C(=O)/C=C/C(=O)N(CC(=O)NC2CCCCC2)Cc2ccccc2OC)c(O)c1	IL-1B inflam inh -100, ATXN2 expr inh 21µM (no result: S2 tox)
Cc1cccc(NC(c2ccc(O)cc2)c2ccc3ccc(C)nc3c2O)n1 (stereo not given)	IL-1B inflam inh -71.1
O=C(O)c1cc([N+](=O)[O-])cc2c1nnn2O	S2 tox inconclusive, DRD3 antagonist -67.8
CC(=O)Nc1ccc(NC(=O)C(C)OC(=O)COc2ccc(Nc3ccccc3)cc2)cc1 (stereo not given)	none
COc1ccccc1OCCN1CSC(=S)N(C)C1	S2 tox inconclusive, IL-1B inflam inh -107, ATXN2 expr inh 28µM, DRD3 antagonist inconclusive
O=[N+]([O-])c1ccc(COc2ccc(-c3[nH]ncc3-c3ccc(Cl)cc3)c(O)c2)cc1	S2 tox inconclusive, IL-1B inflam inh -92, ATXN2 expr inh inconclusive
CCCCn1c(SCC(=O)c2cc(OC)ccc2OC)nc2cc(S(N)(=O)=O)ccc21	none
O=C(CNC(=O)C1COc2ccccc2O1)N/N=C\c1cccc(O)c1 (stereo not given)	none
c1ccc(NC2=NCCCCS2)cc1	none
O=C1/C(=C/c2cccs2)SC(=S)N1CCCC(=O)N(CCO)c1ccccc1	IL-1B inflam inh inconclusive
O=C1C=C(c2ccc(OC(F)(F)F)cc2)C[C@@H](c2ccc(F)cc2)C1	none
Cc1cc2c([nH]c3ccccc32)c(C)n1	none
O=C(Nc1ccc(F)cc1)C(c1ccccc1)N1CCN(C(=O)c2ccco2)CC1 (stereo not given)	IL-1B inflam inh inconclusive
O=Nc1c(O)[nH]c2ccc(Cl)c(Cl)c12	IL-1B inflam inh -94.9
O=C(NCCCN1CCOCC1)c1cc(-c2ccc(Br)cc2)nc2ccccc12	IL-1B inflam inh -68
C[C@H](O)[C@@H]1CN2CCc3c([nH]c4ccccc34)[C@@H]2C[C@@H]1N(C)C(=O)Nc1ccccc1	none
O=C(Nc1nc2ccc(F)cc2s1)c1ccccn1	S2 tox inconclusive, IL-1B inflam inh -95, ATXN2 expr inh inconclusive, DRD3 antagonist -73
CCCCCOc1ccc(CSC(=N)N)cc1[N+](=O)[O-]	S2 tox inconclusive, IL-1B inflam inh -105.2
CC(=O)NC(=S)Nc1ccc([N+](=O)[O-])cc1C	none
O=C(N/N=C/c1cccc([N+](=O)[O-])c1O)C(O)(c1ccccc1)c1ccccc1	DRD3 antagonist -71 (no result: ATXN2 expr inh)
COc1cc([N+](=O)[O-])cc(/C=N/NC(=O)C(O)(c2ccccc2)c2ccccc2)c1O	a7 integrin act inconclusive, DRD3 antagonist -55
CC(=O)c1ccc(OCC(=O)N(CCC2=CCCCC2)c2c(N)n(Cc3ccccc3)c(=O)[nH]c2=O)cc1	none
CCN(Cc1nc2ccccc2c(=O)[nH]1)C(=O)COc1ccccc1Cc1ccccc1	S2 tox inconclusive, IL-1B inflam inh -67
N#Cc1cc(O)c(-n2nnc3ccccc32)cc1C#N	none
CC1(C(=O)NS(=O)(=O)c2ccc(Cl)s2)CCN1C(=O)CCc1ccccc1 (stereo not given)	none (no result: a7 integrin act)
CCOc1ccc(-c2[nH]ncc2-c2ccccc2)c(O)c1	S2 tox inconclusive (no result: ATXN2 expr inh)
CC(=O)/C=C/n1c(=S)oc2ccccc21	a7 integrin act inconclusive, IL-1B inflam inh -97.8, ATXN2 expr inh inconclusive, DRD3 antagonist -85.5 (no result: S2 tox)
Nc1nc(-c2ccc(Cl)cc2)c(N=Nc2ccc(S(=O)(=O)N3CCOCC3)cc2)s1	DRD3 antagonist -54 (no result: S2 tox)
CCN1CCN(c2cc(N3CCN(C(=O)c4ccco4)CC3)c3c4c(onc24)-c2ccccc2C3=O)CC1	S2 tox inconclusive, IL-1B inflam inh -52
CC1CCCN(C(=O)Cc2cn(Cc3cccc(Cl)c3)c3ccccc23)C1 (stereo not given)	IL-1B inflam inh -75.7
C=C(CN(C)C)C(=O)c1ccc(C)cc1C	S2 tox inconclusive, IL-1B inflam inh -107, DRD3 antagonist -88
COc1nc(N2CCOCC2)nc(C)c1[N+](=O)[O-]	DRD3 antagonist inconclusive
CN(C)CCCN(C(=O)c1nc2ccccc2s1)c1nc2ccc(F)cc2s1	S2 tox inconclusive
Cn1cc(CCC(=O)N2CCCC(C(=O)c3cccc4ccccc34)C2)cn1 (stereo not given)	none
COCCN1CCCC(CNCc2cn(C)nc2-c2ccc(Oc3ccccc3)cc2)C1 (stereo not given)	IL-1B inflam inh -51
CC1CC(C)CN(CCCNC(=O)c2ccc3nc(N4CCOCC4)sc3c2)C1 (stereo not given)	DRD3 antagonist -63
CCc1nnc(NC(=O)CCC(=O)N2CCN(Cc3ccc(C)cc3C)CC2)s1	none
CCCCNc1c(-c2ccc(SC3CCCCC3)cc2)nc2cnccn12	ATXN2 expr inh inconclusive, D3 ag 39.7 (no result: S2 tox)
COc1ccc(OCCn2c(C3CC(=O)N(c4ccc(F)cc4)C3)nc3ccccc32)cc1 (stereo not given)	S2 tox inconclusive, ATXN2 expr inh inconclusive (no result: a7 integrin act, IL-1B inflam inh, DRD3 antagonist)
O=C(N[C@@H]1CCC(=O)N(CC[C@H](Sc2ccccc2)c2ccccc2)CC1)OCc1ccccc1	S2 tox inconclusive, IL-1B inflam inh inconclusive, ATXN2 expr inh inconclusive, DRD3 antagonist -92
CCN(CC(=O)Nc1ccc(NC(C)=O)cc1)Cc1c(O)ccc2cc(Br)ccc12	IL-1B inflam inh -57.4
CCCCn1nc(C(=O)Nc2ccc3c(c2)OCO3)c2ccccc2c1=O	IL-1B inflam inh -58.3
